{"source": "PubChem BioAssay (Tox21)", "note": "Records with an inconclusive call do not appear. Unmarked numbers belong to inactive results. Calls follow the shape of the full dose curve. % is scaled to controls: 0 for no effect and ±100 for the full control effect.", "data": [{"test": "qHTS assay to identify small molecule agonists of the endoplasmic reticulum stress response signaling pathway - cell viability counter screen (AID 1159517); also: nearly all actives have a fitted effect of over 50% in size", "conditions": "ESRE-bla HeLa viability, CellTiter-Glo luminescence, 5 h; series mostly up to 61 µM; activity change, negative = cytotoxicity: at the top concentration", "description": "U.S. Tox21 Program National Center for Advancing Translational Sciences [NCATS] NIH Chemical Genomics Center [NCGC] U.S. Environmental Protection Agency [EPA] National Institutes of Environmental Health Sciences [NIEHS] National Toxicology Program [NTP] U.S. Food and Drug Administration [FDA] Tox21 Assay Overview: Endoplasmic Reticulum (ER) plays an important role in cellular signaling, protein folding/maturation, stress response, lipid biosynthesis, calcium storage and release etc. Under stress conditions, proteins in ER misfold or unfold, and leading to the expression of ER stress responsive genes. ER stress has been associated with a variety of pathophysiological conditions such as cancer, inflammation, neurodegenerative diseases, diabetes, ischemic heart disease etc. To identify the compounds that induce ER stress response, an ER stress reporter cell line, CellSensor ESRE-bla HeLa (Life Technologies, Carlsbad, CA) containing a beta-lactamase reporter gene under control of the Endoplasmic reticulum Stress Response Element (ESRE) was used to screen Tox21 10K compound library. The cytotoxicity of the Tox21 compound library against the ESRE-bla HeLa cell line was tested in parallel by measuring cell viability using the CellTiter-Glo assay in the same wells.\nTox21 Assay Protocol Summary: ESRE-bla HeLa cells were dispensed at 1,500 cells/6 uL of assay medium per well into black wall/clear-bottom 1536-well plates using a Multidrop Combi (ThermoFisher Scientific, Waltham, MA) dispenser. After the assay plates were incubated at 37 C and 5% CO2 for an overnight, 23 nL of compounds dissolved in DMSO, positive controls or DMSO only was transferred to the assay plate by a Pintool station (Kalypsys, San Diego, CA). The assay plates were incubated at 37 C and 5% CO2 for 5 hr. One uL of LiveBLAzer B/G FRET substrate (Life Technologies) was added using a FRD (Flying Reagent Dispenser, Aurora Discovery, San Diego, CA) and the plates were incubated at room temperature for 2 hr. Fluorescence intensity (405 nm excitation, 460 nm and 530 nm emissions) was measured using an Envision plate reader (PerkinElmer, Shelton, CT). For cytotoxicity, 4 ul/well of CellTiter-Glo reagent was added into the assay plates using an FRD. After 30 min incubation at room temperature, the luminescence intensity was measured using a ViewLux plate reader (PerkinElmer).", "values": [{"smiles": "OCC(CBr)(CBr)CBr", "activity change, negative = cytotoxicity": "-0.551%"}, {"smiles": "CC1=C2[C@H](/C=C(\\C)C(=O)O)CC[C@@H](C)[C@H]2CC1", "activity change, negative = cytotoxicity": "3.41% [at 78.8 µM]"}, {"smiles": "CCOC(=O)[C@H](CCc1ccccc1)N[C@@H](C)C(=O)N1Cc2cc(OC)c(OC)cc2C[C@H]1C(=O)O", "activity change, negative = cytotoxicity": "-22.1%"}, {"smiles": "CN1CCC[C@@H]1Cc1c[nH]c2ccc(CCS(=O)(=O)c3ccccc3)cc12", "activity change, negative = cytotoxicity": "0.322%"}, {"smiles": "CCCCCCCCCC/C=C/C#N", "activity change, negative = cytotoxicity": "-3.09%"}, {"smiles": "Nc1ccc2ccccc2c1S(=O)(=O)O", "activity change, negative = cytotoxicity": "4.66% [at 78.8 µM]"}, {"smiles": "CC(C)(CO)[C@@H](O)C(=O)NCCC(=O)O", "activity change, negative = cytotoxicity": "15.8% [at 78.8 µM]"}, {"smiles": "CCC/C=C/CO", "activity change, negative = cytotoxicity": "-4.52%"}, {"smiles": "CC(C)OC(C)C", "activity change, negative = cytotoxicity": "6.56% [at 78.8 µM]"}, {"smiles": "CCCCNc1cc(C(=O)O)cc(S(N)(=O)=O)c1Oc1ccccc1", "activity change, negative = cytotoxicity": "-12.5%"}, {"smiles": "CCN(CC)CCNC(=O)COc1ccc(Cl)cc1", "activity change, negative = cytotoxicity": "14.3%"}, {"smiles": "C[C@@H]1CN(c2c(F)c(F)c3c(=O)c(C(=O)O)cn(C4CC4)c3c2F)C[C@H](C)N1", "activity change, negative = cytotoxicity": "-6.73% [at 28.5 µM]"}, {"smiles": "COc1ccccc1OCC(O)COC(N)=O", "note": "(stereo not given)", "activity change, negative = cytotoxicity": "-4.53%"}, {"smiles": "COc1cc2c(cc1N)oc1ccccc12", "activity change, negative = cytotoxicity": "-1.09% [at 78.8 µM]"}, {"smiles": "Cn1cnc2c(F)c(Nc3ccc(Br)cc3Cl)c(C(=O)NOCCO)cc21", "activity change, negative = cytotoxicity": "-3.74%"}, {"smiles": "CCCCCCOc1ccc(N)cc1", "activity change, negative = cytotoxicity": "8.71%"}, {"smiles": "CC(C)C(=O)OCC(C)(C)C(O)C(C)C", "note": "(stereo not given)", "activity change, negative = cytotoxicity": "25.5% [at 78.8 µM]"}, {"smiles": "CCCCCOc1ccc(C2SC(=O)NC2=O)cc1OCC", "note": "(stereo not given)", "activity change, negative = cytotoxicity": "-3.95%"}, {"smiles": "CCCCCCCCCCCCCCCCOP(=O)([O-])OCC[N+](C)(C)C", "activity change, negative = cytotoxicity": "4.62%"}, {"smiles": "C[C@]12C(=O)OC(=O)[C@H]1[C@H]1C=C[C@@H]2C1", "activity change, negative = cytotoxicity": "11.5% [at 78.8 µM]"}, {"smiles": "O=Cc1ccc(O)c(O)c1O", "activity change, negative = cytotoxicity": "-3.21%"}, {"smiles": "CC(C)c1ccccc1", "activity change, negative = cytotoxicity": "1.79% [at 78.8 µM]"}, {"smiles": "CCCCC(CC)COC(=O)COc1cc(Cl)c(Cl)cc1Cl", "note": "(stereo not given)", "activity change, negative = cytotoxicity": "-0.683%"}, {"smiles": "C[C@]12CCC(=O)C=C1CC[C@@H]1[C@@H]2CC[C@@]2(C)[C@H]1CC[C@]2(O)C(=O)CO", "activity change, negative = cytotoxicity": "6.93%"}, {"smiles": "COC(=O)/C=C(/C)N", "activity change, negative = cytotoxicity": "8.59%"}, {"smiles": "CCCS(=O)c1ccc2nc(NC(=O)OC)[nH]c2c1", "note": "(stereo not given)", "activity change, negative = cytotoxicity": "-1.59%"}, {"smiles": "CCOc1ccc(NS(=O)(=O)c2ccc(N)cc2)nn1", "activity change, negative = cytotoxicity": "3.34%"}, {"smiles": "CN(C)CCOc1ccccc1Cc1ccccc1", "activity change, negative = cytotoxicity": "0.842%"}, {"smiles": "CCCCC1CCC(=O)O1", "note": "(stereo not given)", "activity change, negative = cytotoxicity": "-5.19%"}, {"smiles": "O=c1[nH]c(=O)n([C@H]2C[C@H](O)[C@@H](CO)O2)cc1C(F)(F)F", "activity change, negative = cytotoxicity": "3.14%"}, {"smiles": "COc1ccc2nc(NC(=O)Nc3ccccc3)sc2c1", "activity change, negative = cytotoxicity": "-15.4%"}, {"smiles": "CCCCNCCCC", "activity change, negative = cytotoxicity": "-26.6%"}, {"smiles": "CC(=O)O[C@H]1CC[C@@]2(C)C(=CC[C@@H]3[C@@H]2CC[C@]2(C)C(C(C)=O)=CC[C@@H]32)C1", "activity change, negative = cytotoxicity": "-1.55%"}, {"smiles": "CS(=O)(=O)c1ccc([C@@H](O)[C@@H](CF)NC(=O)C(Cl)Cl)cc1", "activity change, negative = cytotoxicity": "1.52%"}, {"smiles": "CCCCOc1cc(C(=O)NCCN(CC)CC)c2ccccc2n1", "activity change, negative = cytotoxicity": "-4.93%"}, {"smiles": "O=C(O)c1ccccc1Nc1cc(Cl)ccc1C(=O)O", "activity change, negative = cytotoxicity": "1.15% [at 28.5 µM]"}, {"smiles": "CN(CC1(C)CCCO1)S(=O)(=O)c1ccc(Cl)c(S(N)(=O)=O)c1", "note": "(stereo not given)", "activity change, negative = cytotoxicity": "-0.561%"}, {"smiles": "CC(C)C1=CC2=CC[C@@H]3[C@](C)(CCC[C@@]3(C)C(=O)O)[C@H]2CC1", "activity change, negative = cytotoxicity": "-1.27%"}, {"smiles": "O=C1CCN(c2ccccc2)N1", "activity change, negative = cytotoxicity": "3.57% [at 78.8 µM]"}, {"smiles": "NCCC(O)(P(=O)(O)O)P(=O)(O)O", "activity change, negative = cytotoxicity": "-14.6%"}]}]}
